Source: PubChem (National Center for Advancing Translational Sciences (NCATS))
SMN2 splice up: enhancers of SMN2 splice variant expression. HEK293 SMN2-luciferase splicing reporter, luminescence, 30-36 h. Potency, µM (titrated, usually from 46.1 µM), inactives show at the top dose activity change, positive = activation, usual class: activators. AID 1458. actives 2.8% (n = 210,000); also: % of control where 0% means no effect; nearly all actives have a fitted effect of over 55% in size
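HEK293 cells carry an SMN2 minigene-luciferase reporter in which exon 7 inclusion puts luciferase in frame. Cells were seeded at 2000 cells/well, attached for 10-12 hours, then exposed to compounds for 30-36 hours at 37C before ONE-Glo luminescence.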
NPC1 prom act: NPC1 promoter activation; Potency, µM (highest dose often 9.22 µM), inactives show at the highest dose activation, most hits filed as activators; Huh7 NPC1 promoter luciferase reporter, 24 h; actives 2.4% (n = 320,000); also: % of control where 0% means no effect; nearly all actives have a fitted effect of over 60% in size
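NPC1 promoter–luciferase Huh7 cells; 24 h compound; luminescence.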
Luc counter: blocks Kinase-Glo luciferase, a counter-screen artifact. Kinase-Glo luciferase, ATP luminescence, 8 min. Potency, µM (series often up to 38.3 µM), inactives show top-dose activity change, negative = inhibition, actives largely listed as inhibitors. actives 0.28% (n = 200,000); also: % is scaled to controls: 0 for no effect and ±100 for the full control effect; nearly all actives have a fitted effect of over 60% in size
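Recombinant Kinase-Glo luciferase, 10 uM ATP (linear range), luciferin; imidazole pH 7.2 / KCl / MgCl2 / Tween / BSA buffer; 8 min RT; luminescence.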
Rab9 prom act: activators of Rab9 promoter; Huh7 Rab9 promoter-luciferase reporter, luminescence, 24 h; Potency, µM (highest dose often 9.22 µM), inactives show top-dose activation, negative = inhibition, hits mostly activators; actives 2.8% (n = 320,000); also: % of control where 0% means no effect; nearly all actives have a fitted effect of over 60% in size
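Luciferase signal after 10 min detection reagent at ambient indicates Rab9 promoter upregulation; stably transfected Huh7 cells were treated 24 h with compound in DMSO at 37 °C, 5% CO2.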
ELG1 genotoxic: inducers of genotoxicity in HEK293T ELG1-luciferase cells. HEK293T ELG1-luciferase reporter, luminescence, 16 h. Potency, µM (highest dose often 46 µM), for inactives: top-dose activity change, positive = activation, most hits filed as activators. actives 1.3% (n = 330,000). AID 504466; also: % of control where 0% means no effect; nearly all actives have a fitted effect of over 60% in size
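ELG1-luciferase HEK293T cells, 2,000/well; compound pinned in; 16 hr, 37 °C, 5% CO2; ONE-Glo, 30 min RT; luminescence on CCD imager.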
FLuc modulator: firefly luciferase modulation, counter-screen for miR-21 project; P08659; purified FLuc, Km substrates, luminescence inhibition; Potency, µM (doses to about 57.5 µM), for inactives: at the highest dose activity change, negative = inhibition, usual class: inhibitors; actives 6.9% (n = 360,000); AID 588342;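 also: plate controls were vehicle for no effect and reference inhibitor for full effect; nearly all actives have a fitted effect of over 55% in size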
Target sequence (P08659 whole entry, looked up): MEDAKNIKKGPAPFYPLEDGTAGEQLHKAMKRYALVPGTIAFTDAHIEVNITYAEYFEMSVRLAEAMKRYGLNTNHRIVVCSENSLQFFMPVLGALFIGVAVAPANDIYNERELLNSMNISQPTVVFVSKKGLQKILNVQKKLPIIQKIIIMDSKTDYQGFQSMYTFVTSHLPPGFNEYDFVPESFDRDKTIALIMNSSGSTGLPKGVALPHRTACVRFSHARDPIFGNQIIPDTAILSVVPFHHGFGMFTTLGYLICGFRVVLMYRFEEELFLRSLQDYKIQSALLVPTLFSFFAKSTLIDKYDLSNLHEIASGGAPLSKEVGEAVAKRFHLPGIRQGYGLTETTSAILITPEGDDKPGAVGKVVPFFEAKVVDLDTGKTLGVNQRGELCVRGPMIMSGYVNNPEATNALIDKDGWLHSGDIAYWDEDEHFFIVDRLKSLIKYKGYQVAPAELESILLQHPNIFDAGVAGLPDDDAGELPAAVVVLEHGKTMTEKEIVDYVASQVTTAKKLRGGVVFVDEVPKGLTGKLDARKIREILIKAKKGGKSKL
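Purified P. pyralis luciferase (10nM final) with 10uM D-luciferin and 10uM ATP (Km levels) in 50mM Tris acetate pH 7.5, 10mM Mg acetate, 0.01% Tween-20, 0.05% BSA; qHTS 6-point titration, ~60 µM downward; luminescence read.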
Numbers without * were called inactive; ? = inconclusive; nt = no result shown; ! = not active in a repeat; [ ] = dose if it differs, or a comment. In the library only some 7.3% were active in any assay of this set; here they are far more common. Calls follow the shape of the dose curve; as a rule, active = well fitted curve in the direction sought with a large enough effect; inconclusive = small, poorly fitted or top-dose-only effect, or another doubt; inactive = no such curve, though single readings can be large; an effect the other way counts as inactive or inconclusive. Potency is read from the fitted curve at half-maximal effect.

SMILES	SMN2 splice up	NPC1 prom act	Luc counter	Rab9 prom act	ELG1 genotoxic	FLuc modulator
CC(C)CN=C(N)N=C(N)N	-9%[9.22 µM]	nt	-3%[7.66 µM]	nt	nt	nt
Cc1ccc(-c2cn3nc(N4CCCC(C(=O)Nc5ccc(F)cc5)C4)sc3n2)cc1 (stereo unspecified)	nt	nt	nt	nt	nt	12µM*
CC(C)NC(=O)N1CCCC2(CCN(C(=O)c3csnn3)CC2)C1	6%	nt	-4%	nt	nt	nt
CSc1ccc(CCNC(=O)c2csc3c2CCCCC3)cc1	2%	nt	nt	nt	nt	?
COc1ccc(NC(=O)c2c(-c3ccc(C)cc3)nnc3ccccc23)c(OC)c1	nt	nt	nt	nt	nt	-12%
CN(C)c1ccc(CNC(=O)c2cccc(NC(=O)N3CCSc4ncccc43)c2)cc1	nt	nt	nt	nt	nt	0%
COc1cc(/C=N/Nc2ccc(Cl)c(C(=O)O)c2)ccc1OC(=O)c1ccccc1F	nt	?	nt	24%	14%	17µM*
CC(=O)Nc1cccc(-c2csc(Nc3ncccn3)n2)c1	3.5µM*	3.2µM*	-8%	1.6µM*	?	2.1µM*
CCN1CCN(Cc2ccc(NC(=O)c3cc(NC(=O)c4nccnc4N)cc(OC)c3)cc2C(F)(F)F)CC1	nt	0%	nt	-3%	-6%	13µM*
CCN(CC)C(=O)COC(=O)c1cc(-c2ccc(OC)cc2)nc2ccccc12	-23%	10%	-5%	4%	-9%	7.6µM*
O=[N+]([O-])c1ccc(Cl)cc1Cl	4%	nt	nt	nt	nt	nt
O=C(N/N=C/c1cccc(OC(=O)c2ccco2)c1)c1ccc(F)cc1	7%	0%	6%	-4%	?	3.8µM*
O=C(Oc1ccc(Br)cc1)c1cncc(Br)c1	-20%	0%	4%	-2%	2%	4.8µM*
CC(C)c1cc(-c2nc(-c3ccccc3)no2)n[nH]1	nt	nt	nt	nt	nt	1.7µM*
CC(C)CC(=O)Nc1ccc(-c2cn3cccnc3n2)cc1	nt	?	nt	28%	?	15µM*
O=C(Nc1nc(-c2ccccc2)cs1)c1ccccc1F	nt	?	nt	3.5µM*	?	17µM*
O=C(NCCCN1CCN(c2ccccc2)CC1)c1ccc2nc(CCc3ccccc3)oc2c1	nt	nt	nt	nt	nt	0%
COc1ccc(-c2cc(C(=O)OC(C)C(=O)Nc3c(C)n(C)n(-c4ccccc4)c3=O)c3ccccc3n2)cc1 (stereo unspecified)	23%	1%	-1%	-1%	0%	13µM*
COc1cccc(NC(=O)Cn2cc(C(=O)C3CCCCC3)c3ccccc32)c1	-10%	nt	nt	nt	nt	5%
CCOc1ccc(-c2ccc(SCC(=O)NCC3CCCO3)nn2)cc1 (stereo unspecified)	16µM*	?	-6%	3.2µM*	5%	5.4µM*
CCN(CC1CCCO1)C(=O)c1cc(COc2cc(C)c(Cl)c(C)c2)on1 (stereo unspecified)	nt	3.2µM*	nt	2.2µM*	?	13µM*
COc1ccc(S(=O)(=O)NCC(c2ccco2)N2CCN(c3ccc(F)cc3)CC2)cc1C (stereo unspecified)	nt	nt	nt	nt	nt	2%
Cn1cccc1C(=O)N1CCC2(CCCN(Cc3ccc(C#N)cc3)C2)CC1	-13%	nt	-1%	nt	nt	nt
O=C(Nc1cccc(F)c1)c1ccc2c(c1)OCO2	6.3µM*	2.8µM*	-2%	1.6µM*	5.2µM*	11µM*
Cc1cc(N2CCOCC2)nc2ccc(NC(=O)CCC(=O)N3CCN(c4ccccc4)CC3)cc12	nt	?	nt	30%	9%	12µM*
SMILES	SMN2 splice up	NPC1 prom act	Luc counter	Rab9 prom act	ELG1 genotoxic	FLuc modulator
c1ccc(-c2noc(-c3ccc4c(c3)OCO4)n2)cc1	5µM*	0.45µM*	10µM*	0.28µM*	0.41µM*	0.48µM*
CCOC(=O)c1c(NC(=O)Cc2coc3cc(C)ccc23)sc2c1CCCC2	3%	nt	nt	nt	nt	-12%
COc1cc(/C=N/Nc2ccccn2)ccc1OCC(C)C	?	?	1%	?	15%	2.7µM*
N#C/C(=C\c1ccc(-c2ccc(C(=O)O)cc2)o1)C(=O)Nc1ccccc1C(=O)O	-5%	nt	nt	nt	nt	13µM*
O=C(CC(c1ccco1)S(=O)(=O)c1ccccc1)c1ccc(F)cc1 (stereo unspecified)	13%	0%	-2%	-1%	1%	19µM*
CCOC(=O)c1ccc(Nc2c(-c3ccc(N(C)C)cc3)nc3nc[nH]n23)cc1	nt	nt	nt	nt	nt	-16%
COc1ccc(-c2cn3nc(N4CCCC(C(=O)Nc5cc(C)cc(C)c5)C4)sc3n2)cc1 (stereo unspecified)	nt	nt	nt	nt	nt	-19%
COC(=O)c1ccc(CSc2nnc(C)s2)cc1	25µM*	?	-7%	3.5µM*	27%	?
COc1cccc(CNC(=O)CN2C(=O)N(c3ccc(C)cc3C)S(=O)(=O)c3ccccc32)c1OC	nt	nt	nt	nt	nt	-2%
COc1cc2c(cc1OC)C(c1ccc(-c3ccc(Cl)c(Cl)c3)o1)=NCC2	-62%	-1%	-23%	-8%	-16%	15µM*
CC(C)(C)C(=O)c1cnc(Nc2ccccc2Cl)s1	13µM*	nt	-18%	nt	nt	2.4µM*
CCN1C(=S)SC(=O)C1=C1C=C(C)OC(C)=C1	1%	?	14%	?	13%	?
CC(C)Oc1ccc(C(=O)Nc2c(C(=O)Nc3cccc(F)c3)oc3ccccc23)cc1	11%	nt	nt	nt	nt	?
COc1ccc(-c2cn3c(n2)sc2cc(C(=O)Nc4ccc(C)cc4C)ccc23)cc1	nt	nt	nt	nt	nt	-1%
N[C@@H](Cc1cccnn1)C(=O)O	0%[9.22 µM]	nt	0%[7.66 µM]	nt	nt	nt
CC(=O)c1c(C)[nH]c(C(=O)Nc2ccc(Cl)cc2F)c1C	nt	1.8µM*	nt	2.8µM*	?	9.5µM*
Cc1ccc(OCCCn2c(=O)sc3ccccc32)cc1	-1%	16%	-3%	15%	2%	17µM*
Cc1cc(SCC(=O)c2ccc(Cl)cc2)nc(=O)[nH]1	nt	1.3µM*	nt	1.6µM*	?	4.8µM*
O=C(c1ccccc1)c1ccc(N2CCNCC2)cc1	10%	16%	-1%	28%	?	?
Cc1nc(S/C(=C/c2ccc(-c3cc(Cl)ccc3C)o2)C(=O)O)n[nH]1	nt	-6%	nt	0%	1%	27µM*
CCCC(=O)N1c2nc(C(C)C)nn2C2(CCCCC2)[C@@H]2CCCC[C@@H]21	nt	nt	nt	nt	nt	-8%
CCNc1ccccc(-c2ccc3ccccc3n2)c1=O	11µM*	?	5%	?	?	12µM*
CCc1nn2c(=O)cc(COC(=O)CNC(=O)c3ccccc3)nc2s1	nt	nt	nt	nt	nt	-2%
Cc1cc(C)nc(Nc2nc(=O)c3ccccc3s2)n1	?	?	-3%	?	18µM*	17µM*
COc1ccc(C2=NN3C(C2)c2ccccc2OC32C(=O)N(C)c3ccccc32)cc1 (stereo unspecified)	4%	3%	2%	4%	15µM*	11µM*
